# Source: the supplement of paper PMC6555819
# Tests used:
# Assay in all cases: PBM binding z-score (relative to random genomic background probes); higher = stronger binding; sequences stand for … in GC…GCGATTGACAGCGTAGAATGAAGG
# [1] = system: RARb homodimer (NR concentration 270 nM)
# Method in brief: (§1)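 Ligand-free nuclear receptor dimers were applied to custom Agilent 4×180K protein-binding microarrays whose double-stranded probes carried direct-repeat seeds, single-nucleotide variants, half-site ablations and random human genomic background sequences in 34-nt variable regions. Incubation lasted 1 h. Binding z-scores were computed against the random background probes from regression-normalized fluorescence.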
# [2] = system: RARg:RXRa (NR concentration 270 nM, RXRa partner concentration 90 nM)
# Method in brief: as §1
# [3] = system: RARg homodimer (NR concentration 270 nM)
# Method in brief: as §1
# [4] = system: RXRa DBDmut IVT, anti-RXR (DBD mutation: RXRa K156A/R161A, NR concentration 90 nM)
# Method in brief: as §1
# [5] = system: RXRa homodimer (NR concentration 180 nM)
# Method in brief: as §1
# [6] = system: THRa:RXRa (NR concentration 90 nM, RXRa partner concentration 90 nM)
# Method in brief: as §1
# [7] = system: THRa homodimer (NR concentration 90 nM)
# Method in brief: as §1
# [8] = system: VDR homodimer (NR concentration 270 nM)
# Method in brief: as §1
Sequence,PBM binding z-score [1],PBM binding z-score [2],PBM binding z-score [3],PBM binding z-score [4],PBM binding z-score [5],PBM binding z-score [6],PBM binding z-score [7],PBM binding z-score [8]
GTACCAAGGTGAATAGGTCATTGATGAGTAGGCG,3.98,4.79,3.34,-0.0633,3.5,2.82,0.757,0.849
CCGACTGGGGCAAAGATTACCATACTCAGTACGA,-0.379,0.0799,0.405,0.314,-0.0917,-0.407,-0.518,-0.37
ATATATAGGTTAGCTGGGGTCATTCAGACTAGGC,3.92,4.47,3.4,2.09,5.55,5.15,3.63,5.64
AGAATGAGGTTATTAAGATCAGGGAGTTGCGGTC,0.826,1.05,0.672,1.99,1.78,2.17,0.897,1.39
TCTAGTTGGTCAAAGGTAACACACTCGAAATGCG,1.51,1.97,1.45,1.33,2.42,1.46,0.935,0.995
CCAGACAGGCGAGAAGGTAACTCAGCCTCGATTA,-0.738,-0.546,-0.427,-0.382,-0.473,-0.499,-0.402,-0.366
GCTCGGAGGACTAGGTCAGAGCTTTGTCCGTAGA,1.4,0.32,0.804,-0.871,-0.228,0.731,-0.465,-0.906
CGAACGAGGGTATGAGTTGATAGCAAATGCCGAT,-0.208,0.124,0.248,0.658,0.0632,-0.183,-0.485,0.345
TCTTGTAGATCAAAGGTTTAGAAAGCCGAAGCCT,-0.342,-0.312,-0.404,0.516,0.291,-0.356,-0.747,0.0902
CCAGACAGGTGAGAAGGTAACTCCGCCTCGATTA,0.57,0.45,0.417,-0.0199,0.0477,0.0136,0.252,-0.0348
GCGACTGGGGCATAAGCAGGTTACCATAACTTAA,0.55,0.617,0.393,0.0117,0.39,0.914,-0.368,-0.246
CCTTACGGGTCACTGAGAGGTTATAGCATTTGGA,3.75,6.72,4.64,1.75,5.62,3.46,0.613,1.78
CTTCCAAGGTCAGCAGGTCAGTGAAAGCGACGTG,5.26,6.14,6.94,2.24,5.48,3.83,2.79,1.68
GCATATAGGTAATACAAGGTGAAACTCCGATTGT,0.806,0.886,0.775,0.602,1.06,4.51,1.21,0.121
TCTGCTAGGTCAACGATGGTCAGCTTATCTGCTA,3.56,4.14,4.75,1.26,2.49,3.22,0.783,-0.342
ATCTCTAGGTAAAGATATTTCAGTGAATGCAAAT,-0.275,0.202,0.289,-0.0383,0.125,0.524,0.252,-0.0481
GCGACTGGGGCAGAGCAGGTTACCATAAGGTTGG,0.826,0.0864,0.288,-0.613,0.225,1.64,-0.115,-0.654
TTACCAATGTGAAGGTCGTTGATCCCTCTGTAGA,1.25,0.262,0.216,0.586,1.05,0.82,0.201,1.04
GATACAGGGTCAGCTAGAGGCCAGACTATGGAAA,3.59,6.62,4.83,0.964,4.23,3.1,0.411,0.781

Sequence,PBM binding z-score [1],PBM binding z-score [2],PBM binding z-score [3],PBM binding z-score [4],PBM binding z-score [5],PBM binding z-score [6],PBM binding z-score [7],PBM binding z-score [8]
AATACAGGGTCACTAGGCCAGAGTTGGTACGAAT,3.56,5.2,5.06,2.8,5.94,3.51,1.21,2.58
TCATATAGGTAAAGGTGCAAGTCGAACGATATGA,0.0991,0.803,0.522,0.75,1.18,0.151,-0.746,0.385
CCTACTGGGCCCAAGGTCATTGATTCCAATGCTC,3.52,2.64,2.42,0.382,2.82,3.22,2.76,2.48
TCTGGTAGGTCAACGATGGTCAGCTAATCTGCTA,3.75,4.31,4.78,1.26,3.49,2.98,0.7,0.622
CGAACTATGTCATCCAGGACAGTGAATACATTGA,0.612,0.908,1.14,0.468,0.578,1.71,0.973,0.592
GATACAGGGTCAGCGAGAGGCCAGAGTATGGAAA,3.12,6.57,4.48,1.31,4.6,3.3,0.369,0.864
GCTGCTAGGTCAGCTTGGTCAGCTAACGGGTACG,2.8,2.8,3.88,0.514,1.1,1.73,0.547,-0.161
CCTAATGGGCCATCAGGTCATTGATATCAACGTT,2.76,2.27,2.23,0.496,1.39,3.38,2.92,1.57
CCTTCTGGGCCAAAAAGGTCATTGATGCCGATAA,4.2,4.63,4.26,1.29,4.8,2.87,0.411,2.86
ATCGAAAGGTCGAGGTGAGCATAGAGAAAGGGAA,2.98,4.34,4.61,0.687,4.63,2.98,0.737,0.234
GCTAGTTGGTCAGTAAAAGGTCACCCACCGGTCG,5.12,5.56,4.94,-0.12,5.13,3.42,1.89,1.26
CCTACTGGGCCATAGGTCATTGATTCCAATGCTC,2.63,2.89,1.95,0.122,2.63,1.61,0.173,0.271
ATCGAAAGGTCGAGGTGAGAATAGAGAAAGGGAA,2.77,4.3,4.7,0.437,4.86,2.73,0.58,-0.0619
TCTTGTAGATCAACAGGAGGTTAAGAATGATCGA,0.596,1.13,0.374,0.333,0.964,0.774,-0.347,0.202
CGAACGAGGGCATGAGTTGATGGCAAATGCCGAT,0.659,1.25,1.6,2.05,0.973,1.08,-0.389,1.31
CCTAGGAGGCCAATCTGGGTCACTCAAGGCTTGA,2.69,1.66,2.12,-0.07,1.19,4.21,0.462,0.0459
TAGCTTAGGTCAGATCGGGCCAGTATACGCTATA,2.23,2.89,3.71,-0.0319,1.47,4.3,0.376,-0.357
ACTCGGAGGAAAAAGGTCAGAGCTACGCCAGTGA,4.12,4.09,3.97,-0.291,3.67,2.24,-0.145,0.161
CCTCGGAGGACAACAGGAGGTTAGAGCTGCCAGA,1.12,0.878,1.47,0.257,-0.0815,1.19,0.00678,0.0214

Sequence,PBM binding z-score [1],PBM binding z-score [2],PBM binding z-score [3],PBM binding z-score [4],PBM binding z-score [5],PBM binding z-score [6],PBM binding z-score [7],PBM binding z-score [8]
GGAACGAGGCCAAGTTGATAGCAGAGTTTGATGG,0.533,0.334,1.03,1.18,-0.0996,0.407,-0.535,0.778
TCTTGTAGATCAGCAGTTTAAGAAAGCTGGCCAA,-0.447,-0.29,-0.416,0.659,-0.0867,-0.138,-0.319,0.0603
CCTAGTTGGTCAGGAGGTGACACACCGGATATGA,1.48,1.12,1.22,-0.691,0.768,1.18,0.64,0.232
CGAACTAGGTCATTGACAGGACAGCGAATAGTAA,2.86,4.65,4.4,2.19,2.44,2.9,0.784,1.31
CCTTACGGGTCACTCCAGGTTATACCATCGGAGT,2.89,4.32,4.44,1.3,4.29,4.98,0.681,1.45
ATATGTAGGTTAGCTGGGGTCATTCGGACTAGGC,3.59,4.28,2.86,2.17,5.36,5.12,3.5,5.38
TTACCAAGGTGAGATGAGGTCGTTGATCCAACTC,1.54,1.49,1.26,0.446,1.85,4.77,2,2.31
GCTGCTAGGTCAACTGATGGTAAGCTAAAGCTCG,2.98,4.25,4.92,1.14,2.73,2.9,0.776,-0.0201
ACTCTTAGTTGACTTAGGGCAACCGATACGACGC,1.01,0.837,0.667,0.736,0.605,1.52,0.885,0.184
CCTAGTTGGACAAGGTCACACACGCTATAGGTAC,4.19,4.24,4.16,1.75,4.4,3.93,3.3,3.14
CCTACTGGGTCATCAGGTCATTGATATCAACGTT,4.25,5.07,5,2.14,4.38,3.97,3.17,3.06
CCTACTGGGCCTTCAGGTCATTGATATCAACGTT,2.18,1.13,1.39,-0.0421,0.791,3.15,3.23,1.64
ACTATTATTTGAGACGAGGGCAACCGATAGGTTG,1.51,0.808,0.929,1.03,0.916,1.12,1.07,1.75
TAGCCTAGGTCATGCGGGCGAGTATAGTGTCGGC,2.94,3.64,3.75,0.518,2.68,2.89,1.22,0.494
CCTTCTGGGCCAAGGTCATTGATCAGTCAAAGCA,3.27,3.66,3.02,1.31,3.24,3.49,2.34,2.71
GCTTACGGGCCAAAGGTTATAGCATGAATAGAAT,1.29,2.77,1.04,0.36,3.01,1.58,-0.515,-0.0468
GTACCAAGGTGAATGGGTCGTTGATGAGTAGGCG,1.33,1.28,0.93,-0.402,1.08,1.74,0.777,0.187
GCCATTAGTTGAAAGGGCAACCGAATGATTCTCG,2.22,1.54,1.32,0.641,1.24,0.595,-0.31,-0.125
CGTCCAAGGTCAGTAGGTCAGTGAAAGCGACGTG,4.74,5.95,6.1,2.72,4.05,3.35,1.74,1.94
